According to PubChem BioAssay AID602293 (National Center for Advancing Translational Sciences (NCATS), 2012):
Screen size: about 1,300 compounds; about 30 (2%) were called active. Roughly 10% stayed inconclusive and do not appear here. Many of the other results were omitted from the sample, so actives are more common in it than they were. Values without a mark were called inactive. The call rests on the fitted dose curve; in most records, active means well fitted inhibition curve with a large enough effect; inconclusive means small, poorly fitted or top-dose-only effect; inactive means flat fitted curve, though single readings scatter.

Assay: qHTS for antagonists of the Thyroid Stimulation Hormone Receptor: Hit Validation in HTRF Activity in a Luteinizing Hormone Receptor Cell Line
Conditions: LHR-expressing cell line, cAMP HTRF, antagonist mode; series mostly up to 58 µM; activity change, negative = inhibition: at the top concentration
Text: The thyroid-stimulating hormone receptor (TSHR) is a member of the 7 trans-membrane-spanning receptor (7TMR) family of cell surface receptors. TSHR-mediated hyperthyroidism is important in thyroid pathology. The development of small molecule antagonists of TSHR may lead to therapeutic approaches for TSHR-mediated hyperthyroidism caused by constitutively activating mutations or stimulating auto-antibodies associated with Graves' disease. Graves' disease is the leading cause of hyperthyroidism and is caused by autoantibodies that stimulate TSHR (TsAbs) causing thyroid growth and unregulated overproduction of thyroid hormones and existing treatments have liabilities (agranulocytosis). In addition, TSHRs are known to be expressed in multiple extrathyroidal tissues including bone, brain, kidney, testis, fat and cells of the immune system but the role of the TSHR in these tissues is not clear. Therefore, TSHR antagonists/inverse agonists could be used as probes of extrathyroidal TSHR function. Finally, TSHR inverse agonists, which are a subclass of antagonists that inhibit agonist-independent (or basal or constitutive) TSHR signaling, could be used to inhibit TSH-independent signaling in patients with recurrent or metastatic thyroid cancer who are receiving thyroid hormone to suppress TSH.
In collaboration between scientist from the NCGC and the NIDDK, a miniaturized HTRF high-throughput screen was developed. It's a cell based assay, where an anti cAMP antibody contains a fluorescent cryptate tag (excitation 337 nm; emission 620 nm) and the acceptor is cAMP-d2 (excitation 620 nm; emission 665 nm). When antibody and cAMP-d2 interact and are excited by a 337 nm light, a FRET occurs resulting in emission at 665 nm. The assay is competition between cAMP-d2 and cAMP (from the cell lysate). The homogeneous protocol allows for one step dispense after stimulation that is automation friendly. In order to confirm specificity of the compounds to the TSHR, a confirmatory assay was conducted on a similar family member, the Luteinizing Hormone (LH) receptor, transfected into a HEK 293 cell line, using an orthogonal detection technology to measure cAMP stimulation: antibody-based Homogeneous Time Resolved Fluorescence (HTRF).
NIH Chemical Genomics Center [NCGC]
NIH Molecular Libraries Probe Centers Network [MLPCN]
Assay Provider: Marvin Gershengorn, NIDDK
Homogeneous Time Resolved Fluorescence (HTRF) cAMP Assay. HEK 293 cells stably transfected with a vector containing the LH receptor and maintained under hygromycin selection were obtained from the laboratory of Dr. Marvin Gershengorn. Compounds were assayed using a HTRF cAMP detection kit (Cisbio) on the LH receptor transfected cell line. Briefly, 750 cells were plated in 2.5 ul/well of complete media (DMEM containing 10 % FCS, and 100 uM RO 20-1724) in 1536 well solid bottom white plates and 23 nl/well compound in DMSO solution or controls was added. Following 30 minute incubation at room temperature, 2.5 ul/well of labeled d2 cAMP and 2.5 ul/well of anti-cAMP antibody (both diluted 1:20 in lysis buffer) were added to each well using a flying reagent dispenser (Aurora Discovery, San Diego) . Plates were measured using the Envision plate reader (PerkinElmer, Boston, MA) with excitation at 330 nm and emissions of 615 nm and 660 nm.
On the % scale 0 is the no-effect control and ±100 the full control effect; potency means the concentration at half of the fitted maximal effect.

Compound | activity change, negative = inhibition [%] | Potency
COC(=O)C1=C(c2ccc(OC(F)(F)F)cc2)C[C@@H]2CC[C@H]1N2C(=O)N1CCC(C)CC1 | -4.89 | 
COc1cc2c(cc1/C=C/[N+](=O)[O-])OCO2 | -4.92 | 
CN(C)CC1Oc2ccccc2OC1(O)c1ccccc1 (stereo not given) | -2.31 | 
Oc1ccc(-[n+]2c(-c3ccccc3)cc(-c3ccccc3)cc2-c2ccccc2)cc1 |  | 39.8 µM (active)
C[C@H]1O[C@@H](OC2CC[C@]3(C=O)[C@H]4CC[C@]5(C)[C@@H](C6=CC(=O)OC6)CC[C@]5(O)[C@@H]4CC[C@]3(O)C2)CC2OC(C)(C)OC21 (stereo not given in full) | -0.216 | 
N#CC(C#N)=NNc1ccc(-n2ccc(C(F)(F)F)n2)cc1 | -4.9 | 
Cc1ccc(C[n+]2c(-c3ccc(C)cc3)cc(-c3ccc(C)cc3)cc2-c2ccc(C)cc2)cc1 |  | 37.9 µM (active)
Cc1ccc(-c2cc(-c3ccccc3)cc(-c3ccccc3)[n+]2-c2ccccc2)cc1 |  | 42.6 µM (active)
OCC[n+]1c2ccccc2nc2ccc(N3CCOCC3)cc21 | -8.16 | 
CC(=O)c1ccc2c(c1)C1C(Cl)C(Sc3ccccc3[N+](=O)[O-])CC1C(C(=O)O)N2 (stereo not given) | -4.58 | 
C[C@]12CC[C@H]3C(CCC4(O)CC(O)CC[C@]34C=O)C1=CC[C@H]2c1ccc(=O)oc1 (stereo not given in full) | -4.69 | 
COC(=O)C1=C(c2ccc(-c3ccccc3)c(F)c2)C[C@@H]2CC[C@H]1N2C(=O)NCC1CC1 | -6.08 | 
COc1ccc(-[n+]2c(-c3ccccc3)cc(-c3ccc(C)cc3)cc2-c2ccccc2)cc1 | -4.98 | 
COC(=O)C1=C(c2ccc(-c3ccccc3)c(F)c2)C[C@@H]2CC[C@H]1N2C(=O)N1CCOCC1 | -5.52 | 
O=C(C1CCN(c2nc3ccc(Br)cc3s2)CC1)N1CCC2(CC1)OCCO2 | -2.84 | 
